Rows were chosen to be rich in hits. Some 1.8% of all compounds tested hit in one or more screens of this group.
VLA-4 agonist = allosterically activates the human VLA-4 integrin; Jurkat cells, LDV-FITC binding, flow cytometry; P13612; activation, % at 10 µM (by protocol); 24,000 tested, under 10 active;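 active means fluorescent ligand binding to cells raised by more than 40% of the manganese-induced maximum; inconclusive means compound's own fluorescence above 85% of the ligand control signal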;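 further: 0% = ligand binding without compound and 100% = manganese-stimulated maximal binding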
VLA-4 antagonist = inhibitors of LDV-FITC ligand binding to Mn2+-activated human VLA-4 integrin. hit rate 0.2% among 24,000. Jurkat cells, LDV-FITC binding with Mn2+, flow cytometry; 100% = Mn2+-driven binding gain fully reversed. inhibition, % at 10 µM (by protocol);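 active means inhibition above 50%; inconclusive means compound itself fluorescent, judged against control cell fluorescence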;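 further: 0% = Mn2+ stimulated cells lacking compound and 100% = ligand binding without Mn2+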
Jurkat autofluor = counter-screen for VLA-4 integrin: compound autofluorescence in Jurkat cells; flow cytometry; hits give high values; 1 = vehicle-only cell background; fluorescence ratio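 (tested at 10 µM compound in the well)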; hit rate 0.61% among 24,000;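 active means fluorescence ratio above 2.44, which is 1 plus 3 SD of all ratios; inconclusive means signal too bright to measure linearly, ratio around 10 or more; inactive means fluorescence ratio below 2.44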;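 further: green fluorescence of cells measured with 488 nm excitation and 530 nm emission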
FPRL1 ligand = ligands of human FPRL1, also counter-screen for FPR ligands; P25090; FPRL1-expressing cells, fluorescent ligand binding inhibition, flow cytometry; inhibition, % (concentration not given with the values); hit rate 0.3% among 24,000; AID 441;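 further: 0% = buffer alone and 100% = receptor blocker peptide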
FPR ligand = ligands of human FPR, also counter-screen for FPRL1 ligands. P21462. FPR-expressing cells, fluorescent ligand binding, flow cytometry. inhibition, % (test concentration not listed). hit rate 0.74% among 24,000. AID 440;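 further: 0% = buffer wells and 100% = receptor blocker peptide wells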
Target sequence (P21462 whole entry, looked up): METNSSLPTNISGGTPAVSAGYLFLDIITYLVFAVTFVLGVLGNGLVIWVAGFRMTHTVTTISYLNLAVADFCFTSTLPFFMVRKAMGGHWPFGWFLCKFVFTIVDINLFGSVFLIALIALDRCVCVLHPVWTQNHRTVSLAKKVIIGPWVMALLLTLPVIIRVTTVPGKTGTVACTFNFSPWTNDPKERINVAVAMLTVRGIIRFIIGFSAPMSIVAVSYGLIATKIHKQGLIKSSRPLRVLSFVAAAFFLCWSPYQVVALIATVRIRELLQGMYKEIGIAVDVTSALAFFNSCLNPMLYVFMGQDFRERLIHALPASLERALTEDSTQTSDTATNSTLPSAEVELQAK
* hit, by the source's call; ? = inconclusive; . = no result given. Unless noted, no stated cut-off is given here; in the data, active means inhibition above about 30%; inconclusive means no clear call, values can overlap the other calls; inactive means below that.

SMILES	VLA-4 agonist	VLA-4 antagonist	Jurkat autofluor	FPRL1 ligand	FPR ligand
Nc1cc(C(=O)O)ccc1Nc1ccccc1	0.0	6.0	1.04	-0.4	-2.1
C=CCN1C(=O)/C(=C2\SC(N3CCOCC3)=NC2=O)c2cc(Br)ccc21	-9.0	15.0	1.2	-0.3	-4.0
Cc1cccc(-c2c3c(=O)n(C)c(=O)n(C)c3cn2-c2ccc(O)cc2)c1	-8.5	12.0	1.08	-1.0	-3.6
COc1ccccc1N1C(=O)CCC1(C#N)c1ccccc1 (stereo not given)	1.5	-12.0	1.04	2.0	-0.2
CC(=O)C1=C(C)N=c2s/c(=C/c3ccc4c(c3)OCO4)c(=O)n2C1c1ccc(N(C)C)cc1 (stereo not given)	?	?	8.5*	13.0	?
CCN(Cc1ccccc1)S(=O)(=O)c1ccc(C(=O)Nc2nnc(-c3ccccc3OC)o2)cc1	?	?	1.42	-1.5	-8.0
CN(c1ccccc1)S(=O)(=O)c1ccc(C(=O)OCC(=O)N2CCOCC2)cc1	-1.0	6.5	1.07	1.4	2.1
CCCCCNC(=O)c1ccc2c(=O)[nH]c3c(C(=O)NCC4CCCO4)sc(=S)n3c2c1 (stereo not given)	?	?	1.63	4.6	39.7*
CCCCOc1ccc(-c2nnn(CC(=O)Nc3ncc(CC(=O)OCC)s3)n2)cc1	-34.5	93.5*	1	-9.8	-1.0
O=C1c2ccccc2-c2nccnc21	0.5	-17.0	1.09	11.4	4.1
Cc1cc(SCC(N)=O)nc(SCC(=O)c2ccccc2)n1	5.5	-2.0	1.01	48.8*	48.2*
Nc1ccc(Nc2ccccc2N)cc1	?	?	5.23*	46.8*	2.6
COc1ccc(/C(O)=C2/C(=O)C(=O)N(CCCN(C)C)C2c2ccco2)cc1Cl (stereo not given)	1.0	-13.5	1.02	11.0	7.3
Cc1ccc(S(=O)(=O)C(C#N)c2nc3ccccc3nc2OC(C)C)cc1 (stereo not given)	0.5	0.5	1.14	-3.6	-11.4
O=C(O)CCCCCNCc1ccncc1	?	?	1.08	0.3	-3.4
Cc1noc(C)c1S(=O)(=O)Nc1ccc(C(=O)NCCc2ccccc2)cc1	-5.0	55.0*	1.12	0.9	-5.9
COc1ccc(-c2nc(-c3ccc(NC(=O)c4ccc(Br)o4)cc3)no2)cc1OC	-3.0	-3.0	0.99	49.8*	42.8*
COc1ccc(S(=O)(=O)C(C#N)c2nc3ccccc3nc2N2CCCC(C)C2)cc1 (stereo not given)	?	?	2.95*	-5.1	5.4
COc1cc(NC(=O)c2nnn(Cc3ccc(SC)cc3)c2N)cc(OC)c1	-1.0	10.0	1.12	-3.9	-5.8
Cc1nn(-c2ccccc2)c2c1C(c1c(C)[nH]c(C#N)c1C)C(C#N)=C(N)O2 (stereo not given)	-3.0	-6.0	1.1	-11.2	3.2
O=C(Nc1nnc(-c2ccccc2Cl)o1)c1ccc(S(=O)(=O)N2CCCCCC2)cc1	2.0	-10.0	1.06	-4.8	31.4*
Cc1cc(C)cc(-n2cc3c(=O)n(C)c(=O)n(C)c3c2)c1	-5.0	-13.0	1.01	24.2	31.6*
COc1ccccc1Cc1nc(-c2ccc(Br)o2)no1	0.0	-7.0	1.09	0.3	2.3
COc1ccc(-c2cc(C(F)(F)F)nc(N3CCCCC3)n2)cc1OC	-5.0	15.0	1.16	33.2*	9.6
CCc1nnc(NC(=O)c2ccc(S(=O)(=O)N(CCOC)CCOC)cc2)o1	?	?	3.61*	2.2	0.3
SMILES	VLA-4 agonist	VLA-4 antagonist	Jurkat autofluor	FPRL1 ligand	FPR ligand
CC1Cc2ccccc2N1C(=O)c1cc2c(=O)n3ccccc3nc2n1C (stereo not given)	?	?	1.28	-3.3	-1.0
CCC(Sc1nc2c(c(=O)[nH]1)CCC2)C(=O)Nc1cccc(OC)c1 (stereo not given)	-10.0	0.0	1.13	-2.3	62.1*
Cc1[nH]nc2c1C(c1ccccc1)C1=C(CC(C)(C)CC1=O)N2 (stereo not given)	-7.0	5.0	1.12	0.1	0.7
O=C(C1=C(O)C(=O)N(Cc2ccco2)C1c1ccccc1)c1cccs1 (stereo not given)	.	.	.	-8.9	71.3*
COc1ccc(-c2nc(-c3ccc(Br)o3)no2)cc1OC	5.3	-9.4	1.11	30.6*	16.8
CCOC(=O)N1CCC(NC(=O)c2cc(C(=O)Nc3cccc(OC)c3)ccc2CO)CC1	3.5	-27.5	1.02	3.0	5.6
CC(C)N(CCCNC(=O)C1CCN(S(=O)(=O)N2CCOCC2)CC1)Cc1ccccc1	3.0	9.0	1.04	2.7	4.1
COc1ccc(-c2cc(C(F)(F)F)nc(N3CCN(c4ccccc4)CC3)n2)cc1OC	5.0	-7.0	0.98	16.5	68.4*
Cc1cccn2c(=O)c3cc(C#N)c(=NC(=O)c4ccncc4)n(Cc4ccco4)c3nc12	?	?	4.14*	9.3	9.5
Cc1nc2c3c(-c4ccccc4)nc(N4CCOCC4)nc3nn2c(C)c1CCC(=O)O	-1.5	-3.0	1.16	2.3	-5.8
O=C1c2ccccc2-c2nc3ncnn3c(-c3ccccc3Cl)c21	?	?	3.7*	-13.5	-11.6
O=C(O)Cc1cc(I)c(Oc2ccc(O)c(I)c2)c(I)c1	4.0	-17.5	1.17	1.7	-5.1
O=C(Cn1c(=O)oc2cc(S(=O)(=O)N3CCCC3)ccc21)NCc1ccccn1	2.0	-12.0	1.04	0.1	1.5
CCN1CCCC1CNC(=O)c1nn(-c2ccc(C)cc2)c(=O)c2c1c1ccccc1n2C (stereo not given)	-10.0	2.0	1.1	-9.5	-14.1
COC(=O)CSc1nnc(CNC(=O)Cc2ccccc2)n1-c1ccccc1OC	-7.0	7.0	1.04	-5.0	-2.6
C/C(=C1/SC(N2CCCC2)=NC1=O)c1ccc(Br)cc1	-14.0	19.0	1	6.6	42.3*
O=C(NC1CCCC1)c1sc(=S)n2c1[nH]c(=O)c1ccccc12	?	?	1.44	-0.5	94.8*
CCCCCOC(=O)Cn1c(=O)oc2ccccc21	-3.0	-23.0	1.03	23.0	30.8*
O=C(Cn1nc(-c2ccc3c(c2)OCCO3)ccc1=O)Nc1ccc(N2CCOCC2)cc1	-27.0	96.0*	1	1.2	-1.2
COc1ccc(C2/C(=C(/O)c3ccc4c(c3)CC(C)O4)C(=O)C(=O)N2CCN2CCOCC2)cc1 (stereo not given)	.	.	.	0.4	1.8
CNC(=O)c1ccsc1NC(=O)CN1C(=O)CCC1=O	0.0	-30.5	1.01	1.6	-1.2
CCOC(=O)N1CCC(NC(=O)c2cc(C(=O)Nc3ccc(OC)c(OC)c3)ccc2CO)CC1	3.0	?	1.08	33.7*	15.1
COc1ccccc1-n1c(SC)nc(O)cc1=O	-1.0	-15.0	0.99	-10.4	40.7*
N[C@@H](Cc1ccc(O)c(I)c1)C(=O)O	0.0	-8.5	1.04	-2.6	51.4*
COc1ccc(OC)c(NC(=O)C2C3CCC(C3=C(C)C)C2C(=O)O)c1 (stereo not given)	.	.	.	25.5	38.3*
CC1CCCCN1S(=O)(=O)c1ccc(C(=O)Nc2nnc(-c3ccccc3Cl)o2)cc1 (stereo not given)	-1.5	-12.0	1.1	1.1	4.0
